According to PubChem BioAssay AID1422 (Emory University Molecular Libraries Screening Center, 2008):
Where “and” joins values, the source holds several entries; their conditions need not be identical. Identical values can stand only once. Hit rate of the full screen: of about 260,000 compounds, about 1,300 (0.5%) were called active.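 The calls were made as follows: active = percent inhibition above 40 after rounding to a whole number; inactive = the rest.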 The entries come from a sample that favours actives as a whole. The source holds several records for some structures; these can differ, active in one and inactive in another.

target: Prostaglandin E2 receptor EP2 subtype (Homo sapiens) (UniProt P43116); test: blockers of PGE2-driven EP2 cAMP signalling – TR-FRET cAMP, C6 glioma cells, primary screen (AID 1422); conditions: C6 glioma cells expressing human EP2, cAMP TR-FRET; at 25 µM; stronger effect = higher value; cells stimulated with saturating PGE2;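 also: rat C6 glioma host cells with rolipram phosphodiesterase inhibitor present; the protocol text gives 20 µM as final concentration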
Sequence (P43116 whole entry, looked up): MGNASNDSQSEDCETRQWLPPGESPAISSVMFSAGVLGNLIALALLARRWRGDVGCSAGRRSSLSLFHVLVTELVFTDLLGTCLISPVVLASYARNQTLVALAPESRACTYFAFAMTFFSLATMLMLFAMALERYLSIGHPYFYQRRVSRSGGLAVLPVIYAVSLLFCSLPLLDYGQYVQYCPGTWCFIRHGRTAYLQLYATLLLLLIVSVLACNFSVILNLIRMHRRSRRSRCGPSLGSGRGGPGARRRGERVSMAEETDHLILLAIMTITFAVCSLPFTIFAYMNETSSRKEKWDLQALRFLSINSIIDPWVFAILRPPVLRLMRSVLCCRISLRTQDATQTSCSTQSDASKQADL

SMILES	inhibition
COCCNS(=O)(=O)c1ccc2[nH]c(=O)[nH]c2c1	9.6% (inactive)
CN1CCN(C(c2ccc(Cl)cc2)c2nnnn2Cc2ccco2)CC1 (stereo not given)	13.3% (inactive)
CCN1/C(=C\c2ccc3ccccc3[n+]2CC)Sc2cc(C)ccc21	88.5% (active)
C/C(Cl)=C\CSc1nc(N2CCOCC2)c2c(c1C#N)CC(C)(C)OC2	9.2% (inactive)
COc1ccccc1OCCNCC(O)COc1cccc2[nH]c3ccccc3c12 (stereo not given)	15.7% (inactive) and 44.9% (active)
Cc1ccccc1NC(=S)Nc1cccc([N+](=O)[O-])c1	10.2% (inactive)
O=C(/C=C/c1ccc(Cl)c([N+](=O)[O-])c1)c1cccnc1	43.7% (active)
COc1cc(NC(=O)CSc2nnc3c(n2)[nH]c2ccccc23)cc(OC)c1	9.57% (inactive)
COc1ccccc1CNC(=O)C1CCN(c2cnccn2)CC1	9.64% (inactive)
CC(NC(=O)Nc1ccccc1)C(c1cccs1)N1CCN(c2ccccc2)CC1 (stereo not given)	6.9% (inactive)
COc1cc(C=C2C(=O)OC3(CCCC3)OC2=O)ccc1OCc1ccccc1F	13.4% (inactive)
CC(=O)Nc1ccc(-c2csc(NC(=O)Nc3ccccc3)n2)cc1	55% (active)
O=C(Nc1ccccc1)c1nnsc1S(=O)(=O)c1ccc(Cl)cc1	114% (active)
Cc1ccccc1C(=O)Nc1ccc(N2CCCCCC2)cc1	-0.3% (inactive)
O=C(COC(=O)c1cccs1)Nc1ccccc1Cl	5.7% (inactive)
CCN1CCN(C(=O)c2sc3ccccc3c2Cl)CC1	9.4% (inactive)
COc1ccc(C(=O)O/N=C(\N)Cc2ccc(Cl)cc2Cl)cc1OC	14.2% (inactive)
CCn1cc(C(=O)N[C@@H](C)Cn2nnc3ccccc32)c(=O)c2ccc(C)nc21	9.07% (inactive)
COc1ccc(C2(C(=O)NCCn3nc(-c4cccs4)ccc3=O)CC2)cc1	4.83% (inactive)
COC(=O)c1ccccc1NC(=O)CSc1nnnn1C	9.91% (inactive) and 10.9% (inactive)

SMILES	inhibition
Cc1ccc(C)c2[nH]c(=O)c(C(c3nnnn3Cc3ccc(F)cc3)N3CCc4ccccc4C3)cc12 (stereo not given)	6.97% (inactive)
O=c1oc2ccccc2cc1-c1csc(Nc2cccc(O)c2)n1	117% (active)
CC(C)n1c(SCC(=O)N(Cc2ccccc2)C(C)(C)C)nc2c1c(=O)n(C)c(=O)n2C	9.83% (inactive)
Cc1ccc(-c2nc3ccccc3[nH]c2=O)cc1	12.3% (inactive)
O=C(/C=C/c1ccc(Cl)c([N+](=O)[O-])c1)c1ccc(O)cc1	2.09% (inactive)
Cc1ccc(-c2cc(N)c(=O)n(CC(=O)N3c4ccccc4CC3C)n2)o1 (stereo not given)	9.35% (inactive)
CC1CCc2c(sc3ncnc(SCc4cc(=O)[nH]c5ccccc45)c23)C1 (stereo not given)	13.1% (inactive)
CC(=O)C(C)n1c(CN2CCC(C)CC2)nc2c1c(=O)n(C)c(=O)n2C (stereo not given)	7.13% (inactive)
O=C(Nc1ccc2oc(-c3cccnc3)nc2c1)c1cccc2ccccc12	10.6% (inactive)
O=C1c2cccc3cc(Br)cc(c23)C(=O)N1Nc1ccccc1	7.35% (inactive)
CCCC(=O)C1CCN(Cc2ccccc2)CC1	13% (inactive)
c1ccc2sc(NN=C3CCCC3)nc2c1	1.63% (inactive)
COc1ccccc1NC(=S)N(Cc1cc2cccc(C)c2[nH]c1=O)CC1CCCO1 (stereo not given)	15.9% (inactive)
COC(=O)c1ccc(Cn2nc([N+](=O)[O-])c(Cl)c2C)cc1	12.7% (inactive)
Cc1ncc([N+](=O)[O-])n1Cc1nnc(N)s1	11.5% (inactive)
Cc1cccc(C(=O)O)c1C[C@@H]1NCC[C@@H]2c3ccccc3N[C@@H]12	46% (active)
CCOC(=O)c1c(-c2ccc(C)cc2C)csc1NC(=O)CSc1nnnn1C	44.2% (active)
CC(Nc1nc(N2CCN(CCO)CC2)nc2ccccc12)c1ccccc1 (stereo not given)	7.4% (inactive)
COC(=O)c1ccccc1NC(=O)CSc1nnc2c(C)cc3cc4c(cc3n12)OCCO4	7.88% (inactive)
COc1cc(OC)c(OC)cc1/C=N/Nc1ncnc2c1[nH]c1ccc(C)cc12	5.82% (inactive)

SMILES	inhibition
Cc1ccc(C)c2nc(SCC(=O)Nc3ccccc3-c3ccccc3)c(C#N)cc12	13.9% (inactive)
COc1ccccc1CSc1nc2ccccc2[nH]1	-5.57% (inactive)
Cc1ccc2c(c1)C1CN(C)CCC1N2C(=S)Nc1ccc(OC(F)F)cc1 (stereo not given)	112% (active)
Cc1ccc(-n2c(SCC(=O)NC(C)(C)C)nnc2-c2cccnc2)cc1C	15.1% (inactive)
Cc1cc(C(=O)NCCc2ccc(Cl)cc2)n(-c2ccccc2)n1	6.8% (inactive)
O=C(O)COc1nc(N2CCCCC2)nc(N2CCCCC2)n1	11.5% (inactive)
Cc1ccc2c(c1)C1CN(C)CCC1N2C(=O)c1ccccc1NS(=O)(=O)c1ccc(F)cc1C (stereo not given)	8.83% (inactive)
Cc1cccc2cc(CN(Cc3cccs3)Cc3nnnn3C3CCCCC3)c(=O)[nH]c12	2.93% (inactive)
Cc1ccc(N2CCCC2=O)cc1S(=O)(=O)NC1CCCNC1=O (stereo not given)	5.07% (inactive)
O=C(Nc1ccccc1Cl)/C(Cl)=C(\Cl)S(=O)c1ccccc1 (stereo not given)	57.5% (active)
CCN1CCN(CCNC(=O)c2ccc(/C=C3/Sc4ccccc4N(Cc4cccc(C)c4)C3=O)cc2)CC1	15.1% (inactive)
OC(CN1CCC(O)(c2cccc(C(F)(F)F)c2)CC1)c1ccccc1 (stereo not given)	5.58% (inactive)
Cc1ccc(CNS(=O)(=O)c2cccc(S(=O)(=O)N3CCCC3)c2)cc1	10.8% (inactive)
COc1ccccc1CSc1ncc(-c2ccc([N+](=O)[O-])cc2)[nH]1	85.8% (active)
C(=N/N1CCN(c2ccccc2)CC1)/c1cccs1	6.51% (inactive)
COc1ccc2[nH]c(=O)c(CN(Cc3ccc4c(c3)OCO4)S(=O)(=O)c3ccc(F)cc3)cc2c1	12% (inactive)
COc1ccc(CN(Cc2cccnc2)C2CC(C)(C)NC(C)(C)C2)cc1OC	9.23% (inactive)
Cc1cc2ccccc2n1CCNC(=O)COc1ccc2ccccc2c1	73.2% (active)
Cc1cc(C)cc(-c2nnc(SCC(=O)N3c4ccccc4CC3C)o2)c1 (stereo not given)	15.9% (inactive)
CCOC(=O)c1cnc2c(c(C)nn2CC)c1Cl	4.46% (inactive)
